Inconclusive results are not listed. The source made the active and inactive calls. Unless noted, the call rests on the fitted dose curve; in most records, active means well fitted curve in the direction sought with a large enough effect; inconclusive means small, poorly fitted or top-dose-only effect, or another doubt; inactive means no such curve, though single readings can be large; an effect the other way counts as inactive or inconclusive.
Experiments:
[1] = molecular target: Glucocorticoid receptor (Homo sapiens) (UniProt P04150); test: GR-GFP Redistribution (AID 450;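 active means compounds whose dose series gives a full or clear partial fitted curve of increased nuclear translocation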; further: potency means the concentration at half of the fitted maximal effect); details: U2OS GR-GFP nuclear translocation, laser cytometry, 2 h
[2] = molecular target: Glucocorticoid receptor (Homo sapiens) (UniProt P04150); test: GR-EFC Redistribution (AID 451; calls by dose curve; further: potency means the concentration at half of the fitted maximal effect); details: CHO-K1 GR-EFC translocation, beta-gal luminescence, 2 h
How it was run: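 Translocation of GR-ED fusion to nuclear EA restores b-gal, read by luminescence after 1 h room-temperature detection. Engineered CHO-K1 biosensor cells, 1,000/well, exposed 2 h at 37 C to titrations up to 46 uM final.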

[3] = molecular target: Mitogen-activated protein kinase 10 (Mus musculus) (UniProt Q61831); test: JNK3 AlphaScreen Assay (AID 530; active means well fitted curve in either direction with a large enough effect, not every such curve was filed as active;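 further: kinase came from lysate of stimulated human HepG2 cells; signal reports phosphorylation of biotinylated GST-cJun 1-79 at Ser73 with 10 µM ATP; on the % scale 0 is the no-effect control and ±100 the full control effect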)
How it was run: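 Kinase buffer: 20 mM Tris-HCl pH 7.6, 10 mM MgCl2, 1 mM DTT, 0.1 mM Na3VO4, 0.01% Tween-20; ATP 10 uM. Substrate biotin-GST-cJun(1-79), enzyme from activated HepG2 lysates. Detection by Ser73 phospho-antibody AlphaScreen.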

[4] = molecular target: 3',5'-cyclic-AMP phosphodiesterase 4B (Homo sapiens) (UniProt Q07343); test: qHTS Assay for Inhibitors of PDE-IV (AID 607; active means well fitted activation curve with a large enough effect in the main read-out, with a control signal flat, not every such curve was filed as active; further: % of control where 0% means no effect)
How it was run: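 HEK293 ACTOne cells with CNG channel (1000/well), endogenous PDE4; membrane potential dye, compounds up to 22.9 uM final. Fluorescence Ex 535/Em 590; RO 20-1724 (100 uM final) as reference.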

[5] = qHTS Assay for Lipid Storage Modulators (AID 1519; calls by dose curve); details: Drosophila S3 cells, BODIPY lipid droplet/cell ratio, laser cytometry, cells loaded with oleic acid; for activity change, negative = inhibition: at 57.5 µM (top of the series)
How it was run: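 Cells seeded at 5,000 per well were treated with compounds over a concentration series and loaded with oleic acid (400 uM, as added). Lipid droplet fluorescence (488 nm excitation, 500-530 nm channel) was read by laser-scanning cytometry and normalized to 20 uM Triacsin C.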

[6] = molecular target: Dual specificity protein kinase CLK4 (Homo sapiens) (UniProt Q9HAZ1); test: qHTS Assay for Inhibitors of CDC-like Kinase 4 (Kinase-Glo Assay) (AID 1770); further: nearly all actives have a fitted effect of over 65% in size; further: potency means the concentration at half of the fitted maximal effect
How it was run: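 Recombinant human Clk4 (25 nM) phosphorylated RS repeat peptide (100 uM) with 1 uM ATP in Tris pH 7.5/MgCl2/EGTA/DTT/Triton buffer for 4.5 h at room temperature. Residual ATP was quantified by Kinase-Glo luciferase luminescence.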

[7] = molecular target: Dual specificity protein kinase CLK4 (Homo sapiens) (UniProt Q9HAZ1); test: qHTS Assay for Inhibitors of CDC-like Kinase 4 (ADP-Glo Assay) (AID 1771); further: nearly all actives have a fitted effect of over 70% in size; further: potency means the concentration at half of the fitted maximal effect
How it was run: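 25 nM Clk4, 100 uM RS peptide, 1 uM ATP (final); 2 mM MgCl2, 0.5 mM EGTA, 2.5 mM DTT, 0.01% Triton X-100; 1 hr RT. ADP-Glo readout: ATP depletion 45 min, conversion/luciferase 30 min, luminescence.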

[8] = molecular target: Dual specificity protein kinase CLK4 (Homo sapiens) (UniProt Q9HAZ1); test: qHTS Assay for Inhibitors of CDC-like Kinase 4 (ADP-FP Assay) (AID 1795); further: potency means the concentration at half of the fitted maximal effect; nearly all actives have a fitted effect of over 60% in size
How it was run: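 Recombinant human Clk4 (6.25 nM) phosphorylated RS repeat peptide (100 uM) with 1 uM ATP in Tris pH 7.5/MgCl2/EGTA/DTT/Triton buffer for one hour. ADP was quantified by Transcreener competitive fluorescence polarization against an ADP calibration curve.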

[9] = molecular target: Ubiquitin carboxyl-terminal hydrolase 1 (Homo sapiens) (UniProt O94782); test: Inhibitors of USP1/UAF1: Pilot qHTS (AID 504865);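 further: rhodamine fluorescence freed from ubiquitin-rhodamine substrate followed over time; top concentration of the series differs between compounds; on the % scale 0 is the no-effect control and ±100 the full control effect; nearly all actives have a fitted effect of over 35% in size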
How it was run: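 USP1/UAF1 complex (1nM) preincubated with compound 15 min at room temperature, then Ub-Rho substrate (150nM final) added. Fluorescence read kinetically at 480/540 nm, 6 reads every 60 seconds. Buffer: 50mM HEPES pH 7.8, 0.5mM EDTA, 0.1 mg/ml BSA, 1mM TCEP, 0.01% Tween-20.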

[10] = Primary qHTS for small molecule stabilizers of the endoplasmic reticulum resident proteome: Secreted ER Calcium Modulated Protein (SERCaMP) assay (AID 1508630); further: on the % scale 0 is the no-effect control and ±100 the full control effect
How it was run: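 The SH-SY5Y reporter protocol was run at 3 concentrations up to 38.3 uM (primary) or 11 concentrations (follow-up): 16 h compound, 100 nM thapsigargin for 4 h, then extracellular luciferase luminescence.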

[11] = AP1 Signaling Pathway (AID 357; active means well fitted curve in either direction with a large enough effect, not every such curve was filed as active; further: on the % scale 0 is the no-effect control and ±100 the full control effect); details: ME-180 AP-1-bla reporter, EGF-induced, beta-lactamase ratio, 5 h; at 7.69 µM (top of the series) unless noted
How it was run: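 Modulation of EGF-driven AP-1 transcription was assessed with a beta-lactamase reporter in ME-180 cells. Compound and EC50 EGF were co-incubated 5 hours at 37 °C before 2.5-hour CCF4 loading at room temperature and dual-emission reading.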

[12] = molecular target: Cytochrome P450 1A2 (Homo sapiens) (UniProt P05177); test: p450-cyp1a2 (AID 410; calls by dose curve; further: potency means the concentration at half of the fitted maximal effect)
How it was run: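 20nM CYP1A2, 100uM Luciferin-ME (=Km), 100mM KPO4; cpd 10 min RT; +NADPH regen, 60 min RT; stop/detect 20 min; luminescence. Normalized to furafylline 57 uM = full inhibition.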

[13] = NFAT Signaling Pathway (AID 444; active means well fitted curve in either direction with a large enough effect, not every such curve was filed as active;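 further: carbachol stimulus at about its EC50 of 1 µM final; on the % scale 0 is the no-effect control and ±100 the full control effect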); details: Jurkat NFAT-bla M1, carbachol, beta-lactamase ratio, 5 h; at 7.69 µM (top of the series) unless noted
How it was run: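 Read-out: CCF4 FRET ratio (460 nm/530 nm) after 1 h RT dye loading, used for %activity and AC50 from titration series. Cells: Jurkat NFAT-β-lactamase/M1 line, treated with compound plus 1 uM carbachol for 5 h, 37 °C.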

[14] = Stat Signaling Pathway (AID 446; active means well fitted curve in either direction with a large enough effect, not every such curve was filed as active); details: ME-180 (cervical carcinoma) SIE beta-lactamase reporter, IL-6 stimulated, 5 h; at 7.69 µM (top of the series) unless noted
How it was run: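 Normalization used AC90 stimulation (300 pM IL-6) and AC90 inhibition (125 nM pan-JAK inhibitor at 40 pM IL-6). The underlying signal is SIE-driven beta-lactamase in ME-180 cells after 5 h IL-6 exposure with compound.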

[15] = molecular target: Cytochrome P450 3A4 (Homo sapiens) (UniProt P08684); test: qHTS Assay for Inhibitors and Substrates of Cytochrome P450 3A4 (AID 884); further: potency means the concentration at half of the fitted maximal effect; nearly all actives have a fitted effect of over 50% in size
How it was run: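 Luminescent readout of luciferin produced by CYP3A4 (20 nM) dealkylation of Luciferin-PPXE, 25 uM (its KM). NADPH-driven reaction ran 60 min at RT after 10 min compound preincubation; data scaled to 57 uM ketoconazole as 100% inhibition.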

[16] = molecular target: Cytochrome P450 3A4 (Homo sapiens) (UniProt P08684); test: qHTS Assay for Activators of Cytochrome P450 3A4 (AID 885); further: nearly all actives have a fitted effect of over 65% in size
How it was run: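 Human CYP3A4 dealkylates Luciferin-PPXE to luciferin, which luciferase detection converts to light. Substrate was at its KM (25uM), buffer 200mM KPO4, reaction 60 min at RT.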

[17] = molecular target: Cytochrome P450 2C19 (Homo sapiens) (UniProt P33261); test: qHTS Assay for Inhibitors and Substrates of Cytochrome P450 2C19 (AID 899); further: on the % scale 0 is the no-effect control and ±100 the full control effect; nearly all actives have a fitted effect of over 60% in size
How it was run: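 5nM enzyme + 10uM Luciferin-H EGE (=KM), 50mM KPO4; cpd pin-transferred, 10 min 37C; NADPH regen, 60 min 37C; stopped w/ luciferin detection reagent, 20 min; luminescence. Normalized to 57uM ketoconazole (AC100).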

[18] = molecular target: Lysosomal acid glucosylceramidase (Homo sapiens) (UniProt P04062); test: Glucocerebrosidase-p2 (AID 348; in the data active means potency below about 10 µM; further: potency means the concentration at half of the fitted maximal effect); details: purified GBA, blue fluorogenic substrate, 40 min
How it was run: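 Normal human glucocerebrosidase (0.2 nM) with blue fluorogenic substrate (80 uM final) in citrate/phosphate pH 5.9 with 10mM sodium taurocholate, 0.01% tween-20; 40 min RT, NaOH/glycine stop; fluorescence Ex 365/Em 440; AC50 from a titration from 0.6 nM upwards.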

[19] = measured here: cell count channel max response
[20] = measured here: lipid channel max response

Glucocorticoid receptor (Homo sapiens), sequence (P04150 whole entry, looked up, the tested form may be a part): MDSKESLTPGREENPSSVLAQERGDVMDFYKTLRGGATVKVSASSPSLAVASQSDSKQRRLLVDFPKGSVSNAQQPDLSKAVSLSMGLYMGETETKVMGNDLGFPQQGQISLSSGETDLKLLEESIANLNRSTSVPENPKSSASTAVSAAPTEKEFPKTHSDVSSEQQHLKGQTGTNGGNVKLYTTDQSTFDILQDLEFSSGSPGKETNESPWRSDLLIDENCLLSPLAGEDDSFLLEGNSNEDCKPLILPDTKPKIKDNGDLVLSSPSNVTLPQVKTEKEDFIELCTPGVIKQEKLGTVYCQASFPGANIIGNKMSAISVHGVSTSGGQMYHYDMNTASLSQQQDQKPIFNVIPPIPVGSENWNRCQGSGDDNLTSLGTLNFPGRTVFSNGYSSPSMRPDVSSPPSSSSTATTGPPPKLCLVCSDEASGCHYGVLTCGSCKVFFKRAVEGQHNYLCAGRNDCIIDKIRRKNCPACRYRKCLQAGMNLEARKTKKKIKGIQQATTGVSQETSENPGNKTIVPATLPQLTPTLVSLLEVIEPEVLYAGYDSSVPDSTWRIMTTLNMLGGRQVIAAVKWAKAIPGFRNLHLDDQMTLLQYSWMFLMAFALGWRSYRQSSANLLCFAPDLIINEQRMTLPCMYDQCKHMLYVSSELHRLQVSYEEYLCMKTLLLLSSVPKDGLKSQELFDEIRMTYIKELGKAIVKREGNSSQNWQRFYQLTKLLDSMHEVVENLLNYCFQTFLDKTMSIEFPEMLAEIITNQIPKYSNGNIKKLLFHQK
Ubiquitin carboxyl-terminal hydrolase 1 (Homo sapiens), sequence (O94782 whole entry, looked up): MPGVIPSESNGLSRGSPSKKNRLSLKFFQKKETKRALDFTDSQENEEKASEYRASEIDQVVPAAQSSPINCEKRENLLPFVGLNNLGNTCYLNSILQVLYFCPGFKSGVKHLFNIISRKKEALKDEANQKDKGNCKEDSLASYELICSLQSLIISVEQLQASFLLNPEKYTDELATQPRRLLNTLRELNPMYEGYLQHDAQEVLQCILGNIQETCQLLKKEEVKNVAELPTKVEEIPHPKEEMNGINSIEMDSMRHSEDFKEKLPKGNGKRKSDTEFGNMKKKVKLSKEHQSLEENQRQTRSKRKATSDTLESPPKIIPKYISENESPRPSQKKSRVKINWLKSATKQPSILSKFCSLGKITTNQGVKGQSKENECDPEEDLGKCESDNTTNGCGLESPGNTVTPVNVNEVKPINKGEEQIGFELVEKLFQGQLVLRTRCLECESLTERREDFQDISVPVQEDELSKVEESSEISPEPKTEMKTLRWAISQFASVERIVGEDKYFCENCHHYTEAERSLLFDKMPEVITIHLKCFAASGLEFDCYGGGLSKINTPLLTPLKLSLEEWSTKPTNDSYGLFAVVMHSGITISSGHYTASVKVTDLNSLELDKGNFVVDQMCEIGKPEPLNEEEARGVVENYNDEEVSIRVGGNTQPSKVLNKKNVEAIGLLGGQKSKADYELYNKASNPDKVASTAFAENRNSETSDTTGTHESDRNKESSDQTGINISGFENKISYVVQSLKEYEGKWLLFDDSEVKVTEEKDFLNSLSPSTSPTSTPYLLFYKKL
Dual specificity protein kinase CLK4 (Homo sapiens), sequence (Q9HAZ1 whole entry, looked up): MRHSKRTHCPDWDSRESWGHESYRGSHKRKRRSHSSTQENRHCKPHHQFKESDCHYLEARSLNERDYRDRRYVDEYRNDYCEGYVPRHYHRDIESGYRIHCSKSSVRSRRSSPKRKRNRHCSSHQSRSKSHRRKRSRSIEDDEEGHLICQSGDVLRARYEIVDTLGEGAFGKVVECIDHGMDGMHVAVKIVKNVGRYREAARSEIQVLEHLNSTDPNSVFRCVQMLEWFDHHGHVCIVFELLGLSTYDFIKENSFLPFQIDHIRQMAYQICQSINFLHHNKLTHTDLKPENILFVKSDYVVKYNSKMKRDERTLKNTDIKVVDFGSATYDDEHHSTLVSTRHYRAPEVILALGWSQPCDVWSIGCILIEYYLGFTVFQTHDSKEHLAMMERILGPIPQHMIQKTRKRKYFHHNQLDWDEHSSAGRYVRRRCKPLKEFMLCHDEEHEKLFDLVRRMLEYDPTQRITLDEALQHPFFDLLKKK
3',5'-cyclic-AMP phosphodiesterase 4B (Homo sapiens), sequence (Q07343 whole entry, looked up): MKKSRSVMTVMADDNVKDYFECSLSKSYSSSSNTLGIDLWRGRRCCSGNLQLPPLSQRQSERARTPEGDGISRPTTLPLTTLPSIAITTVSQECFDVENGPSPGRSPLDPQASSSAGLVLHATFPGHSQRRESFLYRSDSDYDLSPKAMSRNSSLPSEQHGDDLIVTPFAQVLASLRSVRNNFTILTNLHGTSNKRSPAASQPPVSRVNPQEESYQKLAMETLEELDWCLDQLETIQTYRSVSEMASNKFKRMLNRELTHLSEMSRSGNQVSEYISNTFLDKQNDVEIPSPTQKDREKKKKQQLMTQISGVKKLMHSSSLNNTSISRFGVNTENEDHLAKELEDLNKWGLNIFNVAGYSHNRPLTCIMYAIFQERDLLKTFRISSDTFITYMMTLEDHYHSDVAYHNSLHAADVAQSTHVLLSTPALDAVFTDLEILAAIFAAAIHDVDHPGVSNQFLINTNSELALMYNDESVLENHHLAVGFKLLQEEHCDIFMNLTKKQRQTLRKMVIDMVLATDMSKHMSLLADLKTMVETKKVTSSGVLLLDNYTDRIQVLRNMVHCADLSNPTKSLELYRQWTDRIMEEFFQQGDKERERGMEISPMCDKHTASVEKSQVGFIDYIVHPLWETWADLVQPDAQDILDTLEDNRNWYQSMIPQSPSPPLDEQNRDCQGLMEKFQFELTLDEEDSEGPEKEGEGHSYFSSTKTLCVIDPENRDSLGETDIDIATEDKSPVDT
Cytochrome P450 3A4 (Homo sapiens), sequence (P08684 whole entry, looked up): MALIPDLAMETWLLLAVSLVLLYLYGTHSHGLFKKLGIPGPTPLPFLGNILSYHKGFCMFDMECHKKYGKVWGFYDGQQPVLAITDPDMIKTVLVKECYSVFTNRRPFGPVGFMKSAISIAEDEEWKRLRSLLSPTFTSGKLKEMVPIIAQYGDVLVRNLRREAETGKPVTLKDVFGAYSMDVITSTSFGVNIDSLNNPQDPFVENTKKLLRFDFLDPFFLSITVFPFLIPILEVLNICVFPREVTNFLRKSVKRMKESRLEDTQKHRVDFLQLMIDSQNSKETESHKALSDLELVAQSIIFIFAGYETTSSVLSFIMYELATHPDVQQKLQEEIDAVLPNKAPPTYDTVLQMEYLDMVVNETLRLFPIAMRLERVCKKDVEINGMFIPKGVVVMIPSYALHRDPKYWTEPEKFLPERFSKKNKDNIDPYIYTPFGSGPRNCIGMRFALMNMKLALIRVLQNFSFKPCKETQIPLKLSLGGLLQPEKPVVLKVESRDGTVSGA
Cytochrome P450 1A2 (Homo sapiens), sequence (P05177 whole entry, looked up): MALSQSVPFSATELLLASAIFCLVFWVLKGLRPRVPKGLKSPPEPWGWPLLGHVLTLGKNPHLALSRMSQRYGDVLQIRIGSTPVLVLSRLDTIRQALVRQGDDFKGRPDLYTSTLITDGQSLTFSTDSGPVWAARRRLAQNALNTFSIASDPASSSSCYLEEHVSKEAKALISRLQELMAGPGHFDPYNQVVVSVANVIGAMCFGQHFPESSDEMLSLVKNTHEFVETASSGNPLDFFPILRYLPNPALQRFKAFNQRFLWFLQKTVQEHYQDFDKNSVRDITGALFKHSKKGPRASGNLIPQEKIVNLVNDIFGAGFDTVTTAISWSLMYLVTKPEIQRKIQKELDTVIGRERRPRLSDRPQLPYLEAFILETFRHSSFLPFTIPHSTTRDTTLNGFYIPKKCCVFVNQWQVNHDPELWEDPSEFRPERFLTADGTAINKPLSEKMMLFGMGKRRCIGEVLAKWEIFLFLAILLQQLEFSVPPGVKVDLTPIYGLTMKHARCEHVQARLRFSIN
Lysosomal acid glucosylceramidase (Homo sapiens), sequence (P04062 whole entry, looked up): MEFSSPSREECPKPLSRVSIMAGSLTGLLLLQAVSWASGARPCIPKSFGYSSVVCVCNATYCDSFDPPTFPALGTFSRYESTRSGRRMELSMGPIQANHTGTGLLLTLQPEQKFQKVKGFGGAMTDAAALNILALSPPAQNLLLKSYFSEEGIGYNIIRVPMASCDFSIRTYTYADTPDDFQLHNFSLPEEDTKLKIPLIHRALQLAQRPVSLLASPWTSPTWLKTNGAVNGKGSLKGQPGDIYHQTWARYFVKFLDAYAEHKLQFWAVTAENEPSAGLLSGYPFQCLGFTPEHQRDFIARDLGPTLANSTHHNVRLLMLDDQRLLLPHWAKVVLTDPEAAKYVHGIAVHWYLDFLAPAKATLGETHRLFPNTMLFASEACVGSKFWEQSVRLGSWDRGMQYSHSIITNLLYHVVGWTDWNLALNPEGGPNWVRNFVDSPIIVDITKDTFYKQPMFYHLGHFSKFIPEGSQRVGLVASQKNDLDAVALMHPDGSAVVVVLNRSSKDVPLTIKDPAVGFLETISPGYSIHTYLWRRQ
Cytochrome P450 2C19 (Homo sapiens), sequence (P33261 whole entry, looked up): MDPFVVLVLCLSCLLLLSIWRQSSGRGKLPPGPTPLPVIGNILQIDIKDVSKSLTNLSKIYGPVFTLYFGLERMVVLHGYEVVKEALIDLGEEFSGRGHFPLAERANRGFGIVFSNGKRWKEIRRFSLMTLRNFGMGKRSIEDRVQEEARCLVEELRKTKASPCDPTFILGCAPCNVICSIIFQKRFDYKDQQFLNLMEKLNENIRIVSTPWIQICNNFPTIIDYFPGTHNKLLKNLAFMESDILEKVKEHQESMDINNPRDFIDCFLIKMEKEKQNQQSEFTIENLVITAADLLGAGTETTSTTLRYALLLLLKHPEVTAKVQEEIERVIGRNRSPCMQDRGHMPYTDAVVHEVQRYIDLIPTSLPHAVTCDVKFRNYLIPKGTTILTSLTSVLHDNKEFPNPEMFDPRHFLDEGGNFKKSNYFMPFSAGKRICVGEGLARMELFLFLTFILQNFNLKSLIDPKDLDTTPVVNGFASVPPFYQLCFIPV

COc1cccc(-c2ccc3ncnc(NCc4ccccc4)c3c2)c1
active: Potency [6] 2 µM | Potency [7] 2.24 µM | Potency [8] 0.794 µM
-2.9%: max response [5, 19]
-10.2%: max response [5, 20]
inactive: Potency [1] > 46 µM | Potency [2] > 46 µM | outcome [3] | Potency [4] | activity change, negative = inhibition [5] -5.64% | Potency [9] | Potency [10]

CS(=O)(=O)Nc1cccc(-c2ccc3ncnc(NC4CC4)c3c2)c1
-8.29%: max response [5, 19]
-10.1%: max response [5, 20]
inactive: activity change, negative = inhibition [11] -14.5% | activity change, negative = inhibition [13] -15.5% | activity, negative = inhibition [14] -20.6% | Potency [2] > 46 µM | outcome [3] | Potency [4] | Potency [16] | Potency [17] | activity change, negative = inhibition [5] -3.87% | Potency [9] | Potency [10]
active: Potency [12] 0.631 µM | Potency [15] 6.31 µM | Potency [6] 6.31 µM | Potency [7] 5.01 µM | Potency [8] 4.47 µM

COc1ccc(-n2c(=O)c(-c3cn(C)c4ccccc34)nc3cnc(N4CCOCC4)nc32)cc1
inactive: Potency [18] > 11.4 µM | activity change, negative = inhibition [11] 11.1% | activity change, negative = inhibition [13] -2.62% | activity, negative = inhibition [14] 3.33% | Potency [1] > 9.22 µM | Potency [2] > 46 µM | outcome [3] | Potency [4] | activity change, negative = inhibition [5] 7.4% | Potency [6] | Potency [7] | Potency [9] | Potency [10]
4.27%: max response [5, 19]
active: Potency [12] 31.6 µM
9.94%: max response [5, 20]

— PubChem BioAssay (NCATS)
